Data: PubChem BioAssay (NCATS)
Inconclusive results are not listed. Active and inactive are the calls of the source. The call rests on the fitted dose curve; in most records, active means well fitted curve in the direction sought with a large enough effect; inconclusive means small, poorly fitted or top-dose-only effect, or another doubt; inactive means no such curve, though single readings can be large; an effect the other way counts as inactive or inconclusive.

What follows are compounds tested against D(1A) dopamine receptor (Homo sapiens) (UniProt P21728) (assay: HTS Assay for Allosteric Agonists of the Human D1 Dopamine Receptor: Primary Screen for Potentiators (AID 488982; on activity, positive = potentiation: 0% is about no effect)). Details: HEK293 T-REx D1 inducible cells, calcium flux, kinetic fluorescence; series mostly up to 8.37 µM; activity, positive = potentiation: at the top concentration.
Outline: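 Calcium flux in an inducible, force-coupled HEK293 Trex D1 line (overnight at 30 C): agonist mode is the 180 s kinetic read after compound; potentiator mode is the following 180 s read after dopamine at EC20.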
Potency means the concentration at half of the fitted maximal effect.

D(1A) dopamine receptor (Homo sapiens), sequence (P21728 whole entry, looked up): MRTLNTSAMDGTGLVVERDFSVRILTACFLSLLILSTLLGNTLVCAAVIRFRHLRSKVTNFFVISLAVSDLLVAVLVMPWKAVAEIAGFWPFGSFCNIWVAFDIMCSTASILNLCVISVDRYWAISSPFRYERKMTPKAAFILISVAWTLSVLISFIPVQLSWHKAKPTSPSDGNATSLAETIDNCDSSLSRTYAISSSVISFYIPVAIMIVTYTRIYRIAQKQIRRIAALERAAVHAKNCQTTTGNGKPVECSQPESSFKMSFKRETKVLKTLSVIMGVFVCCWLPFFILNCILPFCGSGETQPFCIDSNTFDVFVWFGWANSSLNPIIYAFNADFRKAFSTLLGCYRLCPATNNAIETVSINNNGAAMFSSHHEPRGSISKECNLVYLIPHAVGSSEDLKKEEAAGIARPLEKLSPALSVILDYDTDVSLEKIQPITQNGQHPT

Compound	activity, positive = potentiation	Potency
CCCC[N+]1(C)C2CC(OC(=O)[C@H](CO)c3ccccc3)CC1C1OC12 (some centres not stated)	-8.13% (inactive)	–
CC(N)Cc1c[nH]c2ccc(O)cc12 (configuration not stated)	-57.6% (inactive)	–
COc1ccc2c(c1)[C@@]13CCCC[C@H]1[C@@H](C2)NCC3	29% (inactive)	–
O=c1c2ccccc2[se]n1-c1ccccc1	33.6% (inactive)	–
c1ccc2cc(CC3=NCCN3)ccc2c1	10.2% (inactive)	–
Ic1ccccc1CNC1C2CCN(CC2)C1C(c1ccccc1)c1ccccc1 (configuration not stated)	–	4.11 µM (active)
CC(C)NP(=O)(NC(C)C)OP(=O)(NC(C)C)NC(C)C	6.79% (inactive)	–
C=CCN(C1=NCCN1)c1c(Cl)cccc1Cl	2.24% (inactive)	–
C[N+]1(C)CCc2cc3c(cc2[C@H]1[C@@H]1OC(=O)c2c1ccc1c2OCO1)OCO3	24.4% (inactive)	–
COc1ccc2c(c1)/C(=C/c1cnc[nH]1)C(=O)N2	7% (inactive)	–
COc1ccc(CNC(=O)/C=C/c2ccc3[nH]cc(CCN(C)C)c3c2)cc1	-2.39% (inactive)	–
CO[C@H]1CC=C2CCN3CCC4=C(CC(=O)OC4)[C@]23C1	-2.23% (inactive)	–
CCCCCCCCCCCCCC(=O)O[C@@H]1[C@@H](C)[C@@]2(O)[C@@H](C=C(CO)C[C@@]3(O)C(=O)C(C)=C[C@@H]23)C2C(C)(C)[C@@]21OC(C)=O (some centres not stated)	28.8% (inactive)	–
Oc1ccc2c3c1O[C@H]1c4[nH]c5ccccc5c4C[C@@]4(O)C(C2)N(CC2CC2)CCC314 (some centres not stated)	8.23% (inactive)	–
C[N+](C)(C)CC#CCOC(=O)Nc1cccc(Cl)c1	12% (inactive)	–
Oc1ccc2c3c1O[C@H]1c4oc5ccccc5c4C[C@@]4(O)C(C2)N(CC2CC2)CCC314 (some centres not stated)	10% (inactive)	–
CN1CCC(c2c[nH]c3ccc(O)cc23)CC1	-69.2% (inactive)	–

Compound	activity, positive = potentiation	Potency
COC(=O)N1CCN(C(=O)Cc2ccc(Cl)c(Cl)c2)C(CN2CCCC2)C1 (configuration not stated)	-22.4% (inactive)	–
COc1ccc2c(c1)C13CCCCC1C(C2)N(C)CC3 (configuration not stated)	5.93% (inactive)	–
C[C@]12Cc3cn4c(nc3C=C1CCC1C2CC[C@@]2(C)[C@H]1CC[C@@]2(O)C#N)nc1ccccc14 (some centres not stated)	-1.41% (inactive)	–
CCCn1c(=O)c2[nH]c(C3CCCC3)nc2n(CCCOC(=O)c2ccc(S(=O)(=O)F)cc2)c1=O	-7.47% (inactive)	–
Cc1cc([C@@H]2CCCN2C)on1	10.7% (inactive)	–
N=C(N)c1ccc(CS(=O)(=O)F)cc1	-16.4% (inactive)	–
C[N+]1(C)CCOC(O)(c2ccc(-c3ccc(C4(O)C[N+](C)(C)CCO4)cc3)cc2)C1 (configuration not stated)	4.37% (inactive)	–
C[N+]1(C)C2CCC1CC(OC(=O)c1c[nH]c3ccccc13)C2 (configuration not stated)	-10.4% (inactive)	–
NC(N)=Nc1ccc2[nH]c3c(c2c1)C[C@@]1(O)[C@H]2Cc4ccc(O)c5c4[C@@]1(CCN2CC1CC1)[C@H]3O5	-7.26% (inactive)	–
Nc1ccc(CCN2CCN(c3cccc(C(F)(F)F)c3)CC2)cc1	-84% (inactive)	–
Cc1[nH]c2ccc(O)cc2c1CCN	-8.63% (inactive)	–
CC(=O)c1c(O)c(C)c(O)c(Cc2c(O)c3c(c(C(=O)/C=C/c4ccccc4)c2O)OC(C)(C)C=C3)c1O	-33% (inactive)	–
C=CCN1CC[C@]23c4c5ccc(O)c4O[C@H]2/C(=N/NC(=O)c2ccccc2)CC[C@@]3(O)[C@H]1C5	34.8% (inactive)	–
C[C@@H]1O[C@H](C[N+](C)(C)C)CS1	29.9% (inactive)	–
CC(N)Cc1c[nH]c2ccc(OCc3cccs3)cc12 (configuration not stated)	-33% (inactive)	–
NC(C(=O)O)c1cc(=O)[nH]o1 (configuration not stated)	-8.07% (inactive)	–
CN(N=O)c1cc(O)ccc1O	18.9% (inactive)	–

The compounds below were run against D(1A) dopamine receptor (Homo sapiens) (UniProt P21728) (assay: HTS Assay for Allosteric Agonists of the Human D1 Dopamine Receptor: Primary Screen for Antagonists (AID 488983;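 further: calcium flux response to an EC80 dopamine challenge measured with no-wash dye; nearly all actives have a fitted effect of over 65% in size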; on activity change, negative = inhibition: on the % scale 0 is the no-effect control and ±100 the full control effect)). Details: D1 receptor cell assay, antagonist mode, qHTS titration; series mostly up to 41.8 µM; activity change, negative = inhibition: at the top concentration.
Outline: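 Kinetic fluorescence at 1 cycle/sec tracked intracellular calcium in force-coupled, tetracycline-inducible HEK293 T-REx D1 cells. Loss of response to an EC80 dopamine dose, given 180 s after compound, marked antagonists.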

Compound	activity change, negative = inhibition	Potency
CCCC[N+]1(C)C2CC(OC(=O)[C@H](CO)c3ccccc3)CC1C1OC12 (some centres not stated)	-6.86% (inactive)	–
COc1ccc2c(c1)[C@@]13CCCC[C@H]1[C@@H](C2)NCC3	28.9% (inactive)	–
O=c1c2ccccc2[se]n1-c1ccccc1	-26.4% (inactive)	–
c1ccc2cc(CC3=NCCN3)ccc2c1	4.79% (inactive)	–
OCc1cnc[nH]1	4.9% (inactive)	–
CC(C)NP(=O)(NC(C)C)OP(=O)(NC(C)C)NC(C)C	-3.67% (inactive)	–
C=CCN(C1=NCCN1)c1c(Cl)cccc1Cl	5.03% (inactive)	–
C[N+]1(C)CCc2cc3c(cc2[C@H]1[C@@H]1OC(=O)c2c1ccc1c2OCO1)OCO3	-7.38% (inactive)	–
COc1ccc2c(c1)/C(=C/c1cnc[nH]1)C(=O)N2	-0.579% (inactive)	–
COc1ccc(CNC(=O)/C=C/c2ccc3[nH]cc(CCN(C)C)c3c2)cc1	-8.59% (inactive)	–
CO[C@H]1CC=C2CCN3CCC4=C(CC(=O)OC4)[C@]23C1	-2.78% (inactive)	–
CCCCCCCCCCCCCC(=O)O[C@@H]1[C@@H](C)[C@@]2(O)[C@@H](C=C(CO)C[C@@]3(O)C(=O)C(C)=C[C@@H]23)C2C(C)(C)[C@@]21OC(C)=O (some centres not stated)	1.17% (inactive)	–
Oc1ccc2c3c1O[C@H]1c4[nH]c5ccccc5c4C[C@@]4(O)C(C2)N(CC2CC2)CCC314 (some centres not stated)	-14.6% (inactive)	–
CN1CC[C@@]2(C)c3cc(O)ccc3N(C)C12 (some centres not stated)	14.3% (inactive)	–
C[N+](C)(C)CC#CCOC(=O)Nc1cccc(Cl)c1	11.4% (inactive)	–
Oc1ccc2c3c1O[C@H]1c4oc5ccccc5c4C[C@@]4(O)C(C2)N(CC2CC2)CCC314 (some centres not stated)	-1.04% (inactive)	–
CN1CCC(c2c[nH]c3ccc(O)cc23)CC1	–	6.31 µM (active)

Compound	activity change, negative = inhibition	Potency
COC(=O)N1CCN(C(=O)Cc2ccc(Cl)c(Cl)c2)C(CN2CCCC2)C1 (configuration not stated)	-8.29% (inactive)	–
COc1ccc2c(c1)C13CCCCC1C(C2)N(C)CC3 (configuration not stated)	18.4% (inactive)	–
C[C@]12Cc3cn4c(nc3C=C1CCC1C2CC[C@@]2(C)[C@H]1CC[C@@]2(O)C#N)nc1ccccc14 (some centres not stated)	0.694% (inactive)	–
CCCn1c(=O)c2[nH]c(C3CCCC3)nc2n(CCCOC(=O)c2ccc(S(=O)(=O)F)cc2)c1=O	5.15% (inactive)	–
Cc1cc([C@@H]2CCCN2C)on1	-5.31% (inactive)	–
N=C(N)c1ccc(CS(=O)(=O)F)cc1	-2.87% (inactive)	–
C[N+]1(C)CCOC(O)(c2ccc(-c3ccc(C4(O)C[N+](C)(C)CCO4)cc3)cc2)C1 (configuration not stated)	4.04% (inactive)	–
C[N+]1(C)C2CCC1CC(OC(=O)c1c[nH]c3ccccc13)C2 (configuration not stated)	-2.61% (inactive)	–
NC(N)=Nc1ccc2[nH]c3c(c2c1)C[C@@]1(O)[C@H]2Cc4ccc(O)c5c4[C@@]1(CCN2CC1CC1)[C@H]3O5	-19.6% (inactive)	–
Cc1[nH]c2ccc(O)cc2c1CCN	-0.85% (inactive)	–
CC(=O)c1c(O)c(C)c(O)c(Cc2c(O)c3c(c(C(=O)/C=C/c4ccccc4)c2O)OC(C)(C)C=C3)c1O	13.9% (inactive)	–
C=CCN1CC[C@]23c4c5ccc(O)c4O[C@H]2/C(=N/NC(=O)c2ccccc2)CC[C@@]3(O)[C@H]1C5	1.36% (inactive)	–
C[C@@H]1O[C@H](C[N+](C)(C)C)CS1	-3.95% (inactive)	–
CC(N)Cc1c[nH]c2ccc(OCc3cccs3)cc12 (configuration not stated)	-26.3% (inactive)	–
NC(C(=O)O)c1cc(=O)[nH]o1 (configuration not stated)	10.7% (inactive)	–
CN(N=O)c1cc(O)ccc1O	7.01% (inactive)	–
